# Most compounds without a hit are left out; they make up all but 6.9% or so of the library.
# SKKanGAS inh = SKKanGAS growth inhibition; S. pyogenes SKKanGAS, kanamycin growth, BacTiter-Glo, 6 h; inhibition, % at 7.5 µM; 1.3% of 300,000 active;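 active = mean replicate score, as percent of positive control median, at least 50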;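 note: strain carries kanamycin resistance gene driven by streptokinase promoter and grows in 40 µg/ml kanamycin; loss of luminescence reflects streptokinase promoter inhibition or plain growth inhibition; 0% = median of DMSO wells and 100% = positive control at its reference dose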
# CSC inhib = cancer stem cell inhibition; AID 2717; 1.1% of 300,000 active; cancer stem cell-like cells viability, luminescence; inhibition, % at 7.5 µM; in the data active = inhibition above about 75%; tested in HMLE shEcad cells
# GRIN3A LBD mod = modulators (binders) of human NR3A ligand-binding domain | NR3A LBD differential scanning fluorimetry, Tm shift; 0% = protein alone, 100% = glycine-bound protein | 2.5% of 340,000 active | Tm shift relative to glycine control, % at 25 µM;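 active = melting temperature shift of at least 10% of the positive control shift, at one fixed dose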
# Beta cell apopt = blocks beta cell apoptosis. INS-1E cytokine-induced death, ATP luminescence, 48 h; percent of positive-control rescue, neutral wells zero. protection from apoptosis, % (test concentration not listed). 0.8% of 300,000 active. AID 435005;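 active = Every replicate reaches about 75%, or at least half do and their mean reaches it too, limit read from the data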;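 note: 0% = cytokine-treated negative control wells and 100% = positive control rescue; higher means more ATP so stronger rescue from cytokine killing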
# Mdm2-MdmX inh = disrupts the human Mdm2-MdmX interaction; AID 485346; inhibition, % at 8 µM; SaOS-2 split-luciferase Mdm2/MdmX complementation, luminescence; O15151+Q00987; 3% of 330,000 active;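 active = inhibition of at least 50% at 8 µM in the primary screen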
# Target sequence (O15151 whole entry, looked up): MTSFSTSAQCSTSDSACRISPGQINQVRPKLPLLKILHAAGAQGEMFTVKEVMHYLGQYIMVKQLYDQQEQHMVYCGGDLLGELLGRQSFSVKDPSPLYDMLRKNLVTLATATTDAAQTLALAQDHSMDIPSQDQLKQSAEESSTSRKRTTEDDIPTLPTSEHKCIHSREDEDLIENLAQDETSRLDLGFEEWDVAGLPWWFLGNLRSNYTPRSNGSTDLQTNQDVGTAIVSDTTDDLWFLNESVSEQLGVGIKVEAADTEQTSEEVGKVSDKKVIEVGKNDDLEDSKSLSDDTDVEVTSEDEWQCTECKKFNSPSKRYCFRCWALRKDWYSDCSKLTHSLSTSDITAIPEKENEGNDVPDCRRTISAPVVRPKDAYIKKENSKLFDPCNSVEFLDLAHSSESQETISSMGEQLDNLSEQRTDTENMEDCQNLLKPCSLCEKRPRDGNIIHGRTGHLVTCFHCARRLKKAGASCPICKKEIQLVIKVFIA
# Target sequence (Q00987 whole entry, looked up): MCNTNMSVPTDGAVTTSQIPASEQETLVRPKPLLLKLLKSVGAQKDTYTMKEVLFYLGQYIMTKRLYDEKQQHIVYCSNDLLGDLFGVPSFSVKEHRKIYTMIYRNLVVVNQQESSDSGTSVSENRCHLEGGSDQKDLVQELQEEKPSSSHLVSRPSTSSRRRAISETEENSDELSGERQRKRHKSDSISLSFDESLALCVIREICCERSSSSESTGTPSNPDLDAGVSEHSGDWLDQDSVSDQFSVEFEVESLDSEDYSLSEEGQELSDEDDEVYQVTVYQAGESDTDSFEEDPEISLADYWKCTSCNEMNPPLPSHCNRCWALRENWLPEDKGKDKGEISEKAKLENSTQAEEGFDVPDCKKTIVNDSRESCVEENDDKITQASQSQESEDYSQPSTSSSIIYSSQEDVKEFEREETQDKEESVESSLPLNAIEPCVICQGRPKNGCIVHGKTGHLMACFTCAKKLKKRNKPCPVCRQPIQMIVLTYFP
# MPTP block = blocks calcium-induced mitochondrial swelling. isolated mouse mitochondria, Ca2+ swelling absorbance, 30 min. inhibition, % at 10 µM. 1.4% of 360,000 active. AID 602449;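 active = inhibition of 50% or more, scaled per plate between neutral and stimulator controls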;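 note: 0% = DMSO wells given calcium and 100% = 1 mM EGTA wells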
# Mdm2 MdmX conf = human Mdm2/MdmX binding inhibition, confirmed; shares compounds with Mdm2-MdmX inh; luminescent assay; inhibition, % at 8 µM; 55% of 10,000 active; in the data active = inhibition above about 40%
# FLuc counter = full-length luciferase inhibition in Mdm2/MdmX counter-screen; 77% of 6,200 active; SaOS-2 full-length luciferase counterscreen, luminescence; shares compounds with Mdm2-MdmX inh; inhibition, % at 8 µM;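 active = mean inhibition at 8 µM reaching about 37%, which flags the compound as non-specific, limit read from the data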;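 note: p53-null SaOS-2 cells with luciferase driven by a doxycycline-inducible promoter; compound on cells about two nights before reading with doxycycline added after day one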
# * hit, by the source's call; ? = inconclusive; · = not tested or not shown.
SMILES,SKKanGAS inh,CSC inhib,GRIN3A LBD mod,Beta cell apopt,Mdm2-MdmX inh,MPTP block,Mdm2 MdmX conf,FLuc counter
CCOC(=O)CSC1=NC(=O)/C(=C/c2ccc(OC)cc2)S1,1,73,-15,-19,76*,3,53*,32
CCSc1nnc(NC(=O)c2nc(S(=O)(=O)Cc3ccc(F)cc3)ncc2Cl)s1,-5,103*,2,-29,69*,1,26,·
CCN1C(=NCc2ccco2)N[C@@H](c2cccc(C(F)(F)F)c2)C(C(=O)OC)=C1C,·,·,-1,-3,56*,1,25,·
Cc1ccc(NC(=O)CSc2nnc(Cc3csc(C)n3)o2)cc1,·,2,-2,-5,-43,0,·,·
Cc1ccc(S(=O)(=O)CC(=O)Nc2ccc(Cl)cn2)cc1,-1,-12,-1,-7,6,2,·,·
Cc1ccc(C(=O)Nc2ccccc2SCC2CSc3nc4ccccc4c(=O)n32)cc1 (stereo not given),0,25,0,7,70*,-4,47*,55*
O=C1CC(/C=C/c2ccc([N+](=O)[O-])cc2)=Nc2ccccc2N1,-4,3,0,4,53*,2,35,61*
CCc1ccc(-c2cn(-c3nc(C)cc(C)n3)c(=N)o2)cc1,4,43,-2,13,53*,0,52*,68*
Cc1cc(Cl)ccc1NC(=S)NC1CCCC1,3,-16,2,1,-8,0,·,·
CCCNC(=O)C1(CC2CC(c3ccccc3)=NO2)CCN(C(=O)Cc2ccc(F)cc2)CC1 (stereo not given),0,-7,1,6,-13,-3,·,·
CC1=NOC(=O)/C1=C/c1ccc(-c2ccc(Cl)cc2)o1,·,26,·,73,100*,1,48*,17
COc1ccc(CNC(=O)[C@H](Cc2ccccc2)NC(=O)C2CCNCC2)cc1,0,-11,-2,-3,-11,0,·,·
C#CCOc1coc(COC(=O)c2ccccc2)cc1=O,-5,-2,0,-4,12,2,·,·
CCOC(=O)CSc1nc2cc(C(=O)NCc3ccco3)ccc2c(=O)n1-c1ccc(F)cc1,1,0,-1,·,71*,0,13,83*
O=C(NCCS(=O)(=O)N1CCN(c2ccccc2F)CC1)c1ccco1,-9,-3,7,-1,3,-2,·,·
CCCCC(=O)Nc1nnc(SCC(=O)NCC2CCCO2)s1 (stereo not given),-9,-13,3,·,27,-1,·,·
COC(=O)c1cc(=O)n(Cc2ccco2)c(=Nc2ccc(F)cc2)s1,4,62,-2,-14,58*,3,30,·
COc1ccc(-c2cc(C(=O)OCC(=O)c3c(N)n(C)c(=O)n(C)c3=O)c3ccccc3n2)cc1,35,5,0,14,50,-9,·,·
N=c1n(CC(=O)c2ccc(Br)s2)c2ccccc2n1Cc1ccccc1,6,25,-5,26,97*,14,62*,53*
Cc1[nH]c2ccc(C(=O)N3CCN(c4cccc(Cl)c4)CC3)cc2c1C,27,65,-2,0,51*,1,57*,56*
O=C(NCC(c1ccco1)N1CCc2ccccc21)C(=O)Nc1ccccc1F (stereo not given),3,0,-1,-4,22,-2,·,·
COC(=O)c1ccccc1NC1=C/C(=N\S(=O)(=O)c2cccs2)c2ccccc2C1=O,22,102*,-5,96*,100*,7,79*,58*
N/C(=N\OC(=O)c1ccc(=O)n(Cc2ccc(Cl)cc2)c1)c1ccccn1,8,1,0,0,67*,2,34,·
O=C(NCC1CCCO1)c1c(O)c2cccc3c2n(c1=O)CC3 (stereo not given),4,4,-3,1,69*,5,69*,55*
Cc1ccccc1N=Nc1c(O)n(C)c2ccccc12,2,-13,0,-5,12,0,·,·
SMILES,SKKanGAS inh,CSC inhib,GRIN3A LBD mod,Beta cell apopt,Mdm2-MdmX inh,MPTP block,Mdm2 MdmX conf,FLuc counter
CCC1Nc2ncnc(N3CCN(c4ccccc4)CC3)c2N(Cc2ccc(Br)cc2)C1=O (stereo not given),23,14,-4,1,53*,2,13,·
COc1ccc(/C=C/C(=O)NC(=S)NNC(=O)c2cnccn2)cc1,80*,98*,0,76*,74*,-1,53*,53*
O=C(CSc1nncs1)Nc1ccc(Cl)cc1C(F)(F)F,5,-5,0,-7,13,2,·,·
Cc1ccc(C)c(NC(=O)c2ccc3c(c2)N(Cc2ccc(F)cc2)C(=O)CS3=O)c1 (stereo not given),7,4,-9,3,-26,-2,·,·
O=C(Nc1cccc2[nH]ncc12)c1ccc(F)cc1,3,-14,-1,-15,60*,1,74*,25
Cc1ccc(C)c(OCC(=O)Nc2ccc3c(c2)OCO3)c1C,-2,33,0,6,28,0,·,·
Cc1cccc2c1Sc1ccc(Cl)cc1CC2N1CCNCC1 (stereo not given),14,102*,-6,·,100*,·,39,46*
Cc1onc(-c2ccccc2Cl)c1C(=O)N1CCN(c2cccc(Cl)c2)CC1,8,56,-1,·,54*,-2,59*,57*
CCOC(=O)c1[nH]c(C)c(C(=O)OCc2ccccc2F)c1C,-1,?,3,·,36,1,·,·
C/C(=N\NC(=O)CCc1ccc(S(=O)(=O)N2CCOCC2)cc1)c1ccccc1Cl,1,6,-2,-1,0,-4,·,·
COc1ccc(NC(=O)c2ccc(NS(=O)(=O)c3cccc4cccnc34)cc2)cc1,4,3,2,·,16,1,·,·
CCN(Cc1ccccc1)C(=O)CCS(=O)(=O)c1ccc2c(c1)n(C)c(=O)c(=O)n2C,-3,5,-9,9,12,-1,·,·
N#Cc1cccc(C(=O)C(=O)N2CCCN(Cc3ccc(F)cc3)CC2)c1,·,·,·,·,·,1,·,·
C#CCOCCOCCOCCNc1nc(N2CCN(C(=O)CCCCCCCCCCNC(=O)[C@H](CCCCN)n3cc(CCCC(=O)O)nn3)CC2)nc(N2CCN(C(=O)CCCCCCCCCCNC(=O)[C@@H]([C@H](C)O)n3cc(C)nn3)CC2)n1,·,28,-3,-3,9,-1,·,·
O=C(CSc1nc(-c2ccccc2)cs1)Nc1nccs1,-5,8,-7,-3,59*,2,-7,·
CCOC(=O)Cn1c(S(=O)(=O)Cc2ccc(F)cc2)nc(-c2ccccc2)c1-c1ccccc1,4,20,0,3,79*,0,56*,63*
O=C(c1ccc(S(=O)(=O)Cc2ccccc2Cl)c([N+](=O)[O-])c1)N1CCOCC1,0,11,2,-44,51*,1,42*,49*

# Screening data: PubChem, several laboratories
